Most compounds without a hit are left out; they make up all but 17% or so of the library.
TDP1 inh = blocks human tyrosyl-DNA phosphodiesterase 1; Potency, µM (top dose mostly 130 µM), for inactives: top-dose activity change, negative = inhibition, most hits filed as inhibitors; AID 485290; 350,000 tested, 0.28% active; recombinant TDP1, AlphaScreen DNA substrate cleavage; also: % is scaled to controls: 0 for no effect and ±100 for the full control effect; nearly all actives have a fitted effect of over 40% in size
Target sequence (Q9NUW8 whole entry, looked up): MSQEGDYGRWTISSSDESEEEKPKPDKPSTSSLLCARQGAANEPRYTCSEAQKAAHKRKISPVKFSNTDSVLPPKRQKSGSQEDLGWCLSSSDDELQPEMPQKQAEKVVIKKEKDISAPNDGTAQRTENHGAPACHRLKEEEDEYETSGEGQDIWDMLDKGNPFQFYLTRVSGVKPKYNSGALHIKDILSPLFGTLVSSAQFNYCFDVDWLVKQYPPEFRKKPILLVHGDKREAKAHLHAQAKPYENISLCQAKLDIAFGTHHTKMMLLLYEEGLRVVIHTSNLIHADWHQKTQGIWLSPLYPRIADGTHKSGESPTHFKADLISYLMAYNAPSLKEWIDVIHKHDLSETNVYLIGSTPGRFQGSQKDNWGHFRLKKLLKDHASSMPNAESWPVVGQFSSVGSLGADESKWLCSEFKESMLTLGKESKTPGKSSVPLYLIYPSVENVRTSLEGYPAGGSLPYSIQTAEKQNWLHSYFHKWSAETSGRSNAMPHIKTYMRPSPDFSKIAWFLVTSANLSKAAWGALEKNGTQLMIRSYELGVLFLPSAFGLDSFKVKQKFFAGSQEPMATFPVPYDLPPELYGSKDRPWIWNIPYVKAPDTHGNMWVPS
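E. coli-derived human Tdp1, 1 nM final. Cpd preinc 15 min RT; substrate 15 nM final, 5 min RT; AS bead mix 10 ug/ml final, 10 min RT. Signal loss = tyrosine-FITC cleavage. No-enzyme wells = max signal.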
TDP1 cell CPT = growth inhibition of DT40 Tdp1-/-;hTDP1 cells with camptothecin (screen for TDP1 inhibitors); chicken DT40 Tdp1-/-;hTDP1 cells + 20 nM CPT, ATP luminescence, 48 h; Potency, µM (highest dose often 46.2 µM), for inactives: at the highest dose activity change, negative = growth inhibition, usual class: inhibitors; 420,000 tested, 12% active; also: % is scaled to controls: 0 for no effect and ±100 for the full control effect; nearly all actives have a fitted effect of over 55% in size
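Chicken DT40 Tdp1-/- cells stably complemented with human TDP1 were seeded at 400 cells/well in medium containing 20 nM camptothecin, exposed to pin-transferred compounds, and grown at 37 °C for at least 48 hr. Viability was read as ATP luminescence.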
TDP1 cell noCPT = qHTS for Inhibitors of human tyrosyl-DNA phosphodiesterase 1 (TDP1): qHTS in cells in absence of CPT. DT40 Tdp1-/- hTDP1 cells, no CPT, ATP luminescence, 48 h. Potency, µM (series often up to 46.2 µM), inactives show top-dose activity change, negative = growth inhibition, actives largely listed as inhibitors. 420,000 tested, 15% active. AID 686978, 2013; also: % is scaled to controls: 0 for no effect and ±100 for the full control effect; nearly all actives have a fitted effect of over 55% in size
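Stably hTDP1-transfected Tdp1-null chicken DT40 cells were treated with library compounds minus camptothecin and grown for at least 48 hr at 37 °C, after which cellular ATP was quantified by luminescence.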
ClpP mod = qHTS Assay for Activators of ClpP; ATP-dependent Clp protease proteolytic subunit (Bacillus subtilis (strain 168)), P80244; purified B. subtilis ClpP, FRET peptide cleavage, 20 min; Potency, µM (series often up to 57.5 µM), without a hit: at the highest dose activity change, negative = active; 340,000 tested, 1.9% active; active = well fitted falling curve with a large enough effect; inconclusive = small, poorly fitted or top-dose-only effect; inactive = no such curve, though single readings can be large or run the other way; also: the source files actives as falling curves though it sought activators and does not explain the sign; nearly all actives have a fitted effect of over 65% in size
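ClpP 10 microg/mL final, pH 8 Tris/KCl buffer with BSA, glycerol, Tween-20; compound pinned in; FRET-FV substrate; RT 20 min; Ex320/Em430; ΔFRET vs ADEP 5.8 microM, DMSO, no enzyme.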
Starred values were filed as active, the others as inactive; [ ] = dose if it differs, or a comment. Unless noted, calls follow the shape of the dose curve; as a rule, active = well fitted curve in the direction sought with a large enough effect; inconclusive = small, poorly fitted or top-dose-only effect, or another doubt; inactive = no such curve, though single readings can be large; an effect the other way counts as inactive or inconclusive. Potency is read from the fitted curve at half-maximal effect.

O=C(C1CC(=O)N(c2ccc(F)cc2)C1)N1CCC(c2nc3ccccc3[nH]2)CC1 (configuration not stated) was read as TDP1 inh 5%, TDP1 cell CPT -13%, TDP1 cell noCPT -27% and ClpP mod -9%.
O=C(NCc1ccco1)Nc1ccc([N+](=O)[O-])cc1 was read as TDP1 inh 2%, TDP1 cell CPT -14%, TDP1 cell noCPT inconclusive and ClpP mod 0%.
`c1ccc(N2CC3COc4ccccc4C3=N2)cc1` (configuration not stated) gave TDP1 cell CPT 2%, TDP1 cell noCPT -10% and ClpP mod 25µM*.
For CCN(CC)c1cc2c(cc1F)c(=O)c(S(=O)(=O)c1ccccc1)cn2Cc1ccccc1 the results were TDP1 inh 5%, TDP1 cell CPT 15µM*, TDP1 cell noCPT 16µM* and ClpP mod 22µM*.
`CCC(=O)N1N=C(c2ccc(NS(C)(=O)=O)cc2)CC1c1ccc(C)cc1` (configuration not stated) gave TDP1 inh 0%, TDP1 cell CPT -22%, TDP1 cell noCPT -15% and ClpP mod -62%.
CSc1nn(Cc2ccc(C)cc2)c(N)c1S(=O)(=O)c1ccccc1 was read as TDP1 inh 5%, TDP1 cell CPT 21µM*, TDP1 cell noCPT 23µM* and ClpP mod 4%.
`Cc1cccc(NC(=O)c2cc(S(=O)(=O)N3CCCC3)cn2C)c1` gave TDP1 cell CPT -20%, TDP1 cell noCPT -24% and ClpP mod -4%.
`COc1ccc(NC(=O)Cn2c(=O)n(CC(=O)NCCc3ccccc3)c(=O)c3ccccc32)cc1` gave TDP1 inh -5%, TDP1 cell CPT -17%, TDP1 cell noCPT -19% and ClpP mod -3%.
CCn1nc(C)c(/C=N/NC(=S)Nc2ccc(Cl)cc2Cl)c1C was read as TDP1 inh 5%, TDP1 cell CPT 8.2µM*, TDP1 cell noCPT 6.5µM* and ClpP mod 0%.
`O=C1OC(C2=CCCCC2)=NC12CC2` gave TDP1 inh 4%[21 µM].
Screening O=C(CNC(=O)c1ccco1)Nc1cc(Cl)ccc1N1CCOCC1 returned TDP1 inh 4%, TDP1 cell CPT -13%, TDP1 cell noCPT -25% and ClpP mod 28µM*.
`CC(C)Oc1ccc(C(=O)N2CCC(c3nc4ccccc4o3)CC2)cc1` gave TDP1 inh 7%, TDP1 cell CPT inconclusive, TDP1 cell noCPT 18µM* and ClpP mod 2%.
CC1(CO)COC(c2ccccc2)=N1 (configuration not stated) was read as TDP1 cell CPT -7%, TDP1 cell noCPT -2% and ClpP mod -2%.
Cc1ccc(F)cc1-c1cc(C(=O)NCc2cc(C(F)(F)F)cc(C(F)(F)F)c2)[nH]n1 was read as TDP1 cell CPT 29µM*, TDP1 cell noCPT inconclusive and ClpP mod 4%.
`CCCN(CCC)c1nc(N)nc(-c2cc(Cl)ccc2OC)n1` gave TDP1 inh 3%, TDP1 cell CPT inconclusive, TDP1 cell noCPT inconclusive and ClpP mod -30%.
Screening CC(=O)c1ccc(-c2ccc(C(=O)NCC(c3ccc(F)cc3)N3CCOCC3)o2)cc1 (configuration not stated) returned TDP1 inh 2%, TDP1 cell CPT 4%, TDP1 cell noCPT inconclusive and ClpP mod -1%.
CC1=C(C(=O)N2CCOCC2)CC(CC(=O)NCCc2ccccn2)C(=O)N1CCCN1CCCC1=O (configuration not stated) was read as TDP1 cell CPT -8%, TDP1 cell noCPT -25% and ClpP mod 0%.
`Cc1nn(C)cc1/C=N/NC(=S)Nc1ccc(Cl)cc1Cl` gave TDP1 inh -3%, TDP1 cell CPT 0.52µM*, TDP1 cell noCPT inconclusive and ClpP mod -1%.
For CC(=O)Nc1ccc(S(=O)(=O)Nc2cccn(Cc3ccc(C)cc3)c2=O)cc1 the results were TDP1 inh 6%, TDP1 cell CPT inconclusive and TDP1 cell noCPT inconclusive.
For COc1ccc(S(=O)(=O)N2CCCCCC2)cc1NC(=O)CN1C(=O)NC(C)(c2ccc(C)cc2)C1=O (configuration not stated) the results were TDP1 inh -5%, TDP1 cell CPT inconclusive, TDP1 cell noCPT inconclusive and ClpP mod -1%.
COc1ccc(CN(C)CC(=O)NC2CCCc3ccccc32)cc1OC (configuration not stated) was read as TDP1 inh -3%, TDP1 cell CPT -5% and TDP1 cell noCPT inconclusive.
CC(C)c1nc2cc(C(=O)N3CCNC(=O)C3c3cccc(F)c3)ccc2o1 (configuration not stated) was read as TDP1 inh 2%, TDP1 cell CPT -3%, TDP1 cell noCPT -25% and ClpP mod 2%.
For Cc1csc2c(N3CCN(C(=O)Nc4ccc(OC(F)(F)F)cc4)CC3)ncnc12 the results were TDP1 inh 1%, TDP1 cell CPT 10µM*, TDP1 cell noCPT 18µM* and ClpP mod -1%.
Screening CS(=O)(=O)N1CCN(C(=O)c2cc(-c3cccnc3)nc3ccc(Br)cc23)CC1 returned TDP1 inh 0%, TDP1 cell CPT -4% and TDP1 cell noCPT 9.2µM*.
O=C(Nc1ccccc1)c1cccc2c(-c3cccnc3)coc12 was read as TDP1 cell CPT 21µM*, TDP1 cell noCPT 15µM* and ClpP mod -25%.
For CC(=O)c1cccc(-c2ccnc3c2CC(C(=O)Nc2cccc(N(C)C)c2)O3)c1 (configuration not stated) the results were TDP1 cell CPT inconclusive, TDP1 cell noCPT inconclusive and ClpP mod 2%.
Cc1cc(F)cc(-c2cc(C(=O)NCc3ccccn3)[nH]n2)c1 was read as TDP1 cell CPT -6%, TDP1 cell noCPT -5% and ClpP mod 1%.
`CC(=O)Nc1ccc(-c2ccnc3c2CC(C(=O)Nc2cccc(C(C)=O)c2)O3)cc1` (configuration not stated) gave TDP1 cell CPT inconclusive, TDP1 cell noCPT 15µM* and ClpP mod -23%.
Cc1cc(-c2ccccc2)nc(N/N=C/c2ccco2)n1 was read as TDP1 inh 5%, TDP1 cell CPT 29µM*, TDP1 cell noCPT inconclusive and ClpP mod -1%.
`O=C(c1ccc2c3c(cccc13)CC2)C1CCCN(Cc2cccnc2)C1` (configuration not stated) gave TDP1 inh 7%, TDP1 cell CPT -20% and TDP1 cell noCPT inconclusive.
For O=C(O)c1ccc(N/N=C/C2=C(N3CCOCC3)C(=C\c3ccccc3)/CC2)cc1 the results were TDP1 cell CPT inconclusive and TDP1 cell noCPT 21µM*.
For CC1(C)N=C(N)N=C(N)N1c1ccc(C(=O)O)cc1 the results were TDP1 inh 2%.
Screening Cc1ccc(C)c(CN2CCC(CNC(=O)c3cc4ccc5cccnc5c4[nH]3)CC2)c1 returned TDP1 inh 1%, TDP1 cell CPT inconclusive, TDP1 cell noCPT inconclusive and ClpP mod -2%.
O=C(NCc1ccccn1)c1ccc(CNS(=O)(=O)c2ccc(F)cc2)cc1 was read as TDP1 inh 3%, TDP1 cell CPT -7%, TDP1 cell noCPT 26% and ClpP mod -1%.

Screening results (PubChem BioAssay)
